PubChem BioAssay AID1159580 (chemical genetic matrix, 2015)
Several values for one entry are separate records, joined by “and”; a condition that tells them apart may be missing. Identical values can stand only once. The whole screen tested about 5,500 compounds, of which about 2,000 (36%) were called active. Another 18% or so got no clear call; they are omitted. Cut-off read from the data, not from the text of the source: active = normalized growth mostly below about 0.91 (no sharp cut-off); inconclusive = no clear call, values can overlap the other calls; inactive = mostly above about 0.92. Some of the results follow.

Test: chemical genetic growth profiling, strain panel (AID 1159580);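 note: tested at 20 µM; growth read once vehicle control cultures reached saturation at 30 °C; 1 = growth at the plate median or of vehicle wells; lower values mean less growth of the strain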
Conditions: S. cerevisiae deletion strains, growth OD

Measured: normalized growth

COc1ccc(CC(=O)c2ccc(O)cc2O)cc1
inactive: locus YAL021C, strain ccr4, stronger effect = lower value 0.998 | locus YAL026C, strain drs2, stronger effect = lower value 0.954 | locus YAL030W, strain snc1, stronger effect = lower value 0.985 | locus YBL061C, strain skt5, stronger effect = lower value 0.986 | locus YBR009C, strain hhf1, stronger effect = lower value 0.937 | locus YBR021W, strain FUR4, stronger effect = lower value 0.894 | locus YBR023C, strain chs3, stronger effect = lower value 0.958 | locus YBR171W, strain sec66, stronger effect = lower value 0.973 | locus YBR229C, strain ROT2, stronger effect = lower value 0.969 | locus YBR231C, strain swc5, stronger effect = lower value 0.989 | locus YBR279W, strain paf1, stronger effect = lower value 0.99 | locus YCL011C, strain gbp2, stronger effect = lower value 0.973 | locus YCL016C, strain dcc1, stronger effect = lower value 0.961 | locus YCL029C, strain bik1, stronger effect = lower value 0.953 | locus YCL061C, strain MRC1, stronger effect = lower value 0.965 | locus YCL069W, strain vba3, stronger effect = lower value 0.982 | locus YCR088W, strain abp1, stronger effect = lower value 0.988 | locus YDL005C, strain med2, stronger effect = lower value 1.01 | locus YDL035C, strain GPR1, stronger effect = lower value 0.94 | locus YDL040C, strain nat1, stronger effect = lower value 0.977 | locus YDL074C, strain BRE1, stronger effect = lower value 0.848 | locus YDL101C, strain DUN1, stronger effect = lower value 0.969 | locus YDL185W, strain tfp1, stronger effect = lower value 0.983 | locus YDR001C, strain nth1, stronger effect = lower value 0.992 | locus YDR069C, strain doa4, stronger effect = lower value 1 | locus YDR101C, strain arx1, stronger effect = lower value 0.956 | locus YDR159W, strain sac3, stronger effect = lower value 0.96 | locus YDR162C, strain NBP2, stronger effect = lower value 0.872 | locus YDR297W, strain sur2, stronger effect = lower value 0.988 | locus YDR334W, strain swr1, stronger effect = lower value 0.991 | locus YDR335W, strain msn5, stronger effect = lower value 0.975 | locus YDR388W, stronger effect = lower value 0.963 | locus YDR502C, strain sam2, stronger effect = lower value 0.924 | locus YEL003W, strain gim4, stronger effect = lower value 0.969 | locus YEL037C, strain rad23, stronger effect = lower value 0.997 | locus YEL061C, strain CIN8 (second series), stronger effect = lower value 0.994 | locus YER015W, strain faa2, stronger effect = lower value 0.971 | locus YER016W, strain bim1, stronger effect = lower value 0.996 | locus YER110C, stronger effect = lower value 0.975 | locus YER111C, strain swi4, stronger effect = lower value 0.998 | locus YER155C, strain BEM2, stronger effect = lower value 0.956 | locus YER167W, strain BCK2, stronger effect = lower value 0.962 | locus YFR010W, strain ubp6, stronger effect = lower value 1.01 | locus YGL078C, strain dbp3, stronger effect = lower value 0.983 | locus YGL167C, strain pmr1, stronger effect = lower value 0.984 | locus YGL173C, strain kem1, stronger effect = lower value 0.979 | locus YGL227W, strain vid30, stronger effect = lower value 0.997 | locus YGL240W, strain doc1, stronger effect = lower value 0.925 | locus YGL248W, strain PDE1, stronger effect = lower value 0.922 | locus YGL253W, strain hxk2, stronger effect = lower value 0.982 | locus YGR135W, strain pre9, stronger effect = lower value 0.934 | locus YGR252W, strain gcn5, stronger effect = lower value 0.841 | locus YHR013C, strain ard1, stronger effect = lower value 0.963 | locus YHR027C, strain rpn1, stronger effect = lower value 0.987 | locus YHR030C, strain SLT2, stronger effect = lower value 0.953 and 0.949 | locus YHR079C, strain IRE1 (second series), stronger effect = lower value 0.978 | locus YHR079C, strain IRE1, stronger effect = lower value 0.959 | locus YHR094C, strain hxt1, stronger effect = lower value 0.982 | locus YHR129C, strain ARP1, stronger effect = lower value 0.968 | locus YHR142W, strain chs7, stronger effect = lower value 0.925 | locus YHR200W, strain rpn10, stronger effect = lower value 0.956 | locus YIL066C, strain RNR3, stronger effect = lower value 0.953 | locus YIL073C, strain SPO22, stronger effect = lower value 0.866 | locus YIL125W, strain kgd1, stronger effect = lower value 1 | locus YIR030C, strain dcg1, stronger effect = lower value 0.972 | locus YJL092W, strain hpr5, stronger effect = lower value 0.987 | locus YJL095W, strain BCK1 (second series), stronger effect = lower value 0.981 | locus YJL095W, strain BCK1, stronger effect = lower value 0.812 and 0.951 | locus YJL115W, strain asf1, stronger effect = lower value 1.01 | locus YJL129C, strain trk1, stronger effect = lower value 0.931 | locus YJL134W, strain LCB3, stronger effect = lower value 0.981 | locus YJL154C, strain vps35, stronger effect = lower value 0.992 | locus YJL164C, strain tpk1, stronger effect = lower value 0.952 | locus YJL166W, strain qcr8, stronger effect = lower value 0.944 | locus YJL168C, strain set2, stronger effect = lower value 0.972 | locus YJL187C, strain SWE1 (second series), stronger effect = lower value 0.958 | locus YJL187C, strain SWE1, stronger effect = lower value 0.987 | locus YJR066W, strain TOR1, stronger effect = lower value 0.93 | locus YKL009W, strain mrt4, stronger effect = lower value 0.956
active: locus YDL192W, strain arf1, stronger effect = lower value 0.865 | locus YDR137W, strain rgp1, stronger effect = lower value 0.733 | locus YDR195W, strain ref2 1.19 [resistant] | locus YDR318W, strain mcm21, stronger effect = lower value 0.912 | locus YDR392W, strain spt3, stronger effect = lower value 0.455 | locus YER155C, strain BEM2 (second series), stronger effect = lower value 0.768 | locus YGL086W, strain mad1, stronger effect = lower value 0.928
